# Laboratory results from the supplement of paper PMC6555819.
# Test system: VDR:RXRa (NR concentration 270 nM, RXRa partner concentration 90 nM)
# Experiment: PBM binding z-score (relative to random genomic background probes); higher = stronger binding; sequences stand for … in GC…GCGATTGACAGCGTAGAATGAAGG
# Method: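 Protein-binding microarray (Agilent 4x180K custom design, double-stranded 60-nt probes: 5' GC cap, 34-nt variable region, 24-nt constant primer region; full probe sequence given). Purified or IVT nuclear receptor:RXRα heterodimers (3:1 NR:RXRα, mostly 270:90 nM) or homodimers were incubated for 1 h in PBS with 2% milk and no ligand, then detected with Alexa488 antibodies. Fluorescence from o1-orientation probes (~5 replicates averaged) was converted to z-scores against 500 random hg19 background probes. Variable regions are seed direct-repeat (DR0–DR5) sites, all their single-nucleotide variants and half-site ablations.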
row,Sequence,PBM binding z-score
1,AGAATGAGGTTAAGATCGGGGAAACAGAATACAT,1.18
2,CCTACTGGCCCAAAAAGGTCATTGATGCCGATAA,4.47
3,ATCTCTAGGTAAGACTCAGTTCTGTGAAGAACGC,0.069
4,CAAACTAGGTCACGCAAGGTCAAAGTCGAATGAC,6.9
5,ATATGTAGGTTACATCCAGGTCATTCAGGCTATG,4.11
6,CCTTACGGTTCACGAGGTTATAGCACGACGAGCG,4.12
7,ATCTCTAGGTAAAGATAGTTCAGTGCATGCAAAT,0.777
8,CTCGAAAGGTCGTGCTCAGGTGAGTGTACCAAAC,3.44
9,ATATGTAGGTTACAGCCGGGTCATTCAGGCTATG,4.1
10,ATCTCTAGGTAAATTTCAGTGAAAGATCGATAGA,0.297
11,ATCTCTAGGTAAAAGTTCAGTGATTCCCGAGGAT,1.05
12,TAGCCTAGGTCATGCGGGCCAGTTTAGTGTCGGC,2.97
13,TCTGCTAGGTCAAAGATGGTCAGCTAATCTGCTA,1.68
14,TCTTGTAGATCAACAGGAGGTTAGGAAAGATCGA,0.0401
15,GATACAGGGTCAGCTGGAGGCCAGAGTATGGAAA,3.29
16,CGTCCAAGGTCATAGGAGGTCAGAGAAGACAGAT,6.67
17,ATATGTAGGTTATCGGGTCGTTCAGTTTGCGCAT,3.89
18,TCTGCTAGGTCAGTGGGTCAGCTAACGAGCTGCC,1.5
19,TCTATTAGTTGAAGGGCAAACGACGAGTCCGTTT,1.45
20,GCTTGTAGATCAAGGTTATGAAAGACTAAGCTAA,0.325

row,Sequence,PBM binding z-score
1,AGAATGAGGTTATACGTAGAACAGGGAAGAAAGT,1.26
2,CCTACTGAGCCAAGGTCATTGATCAGTCAAAGCA,3.63
3,ACTTACGCGTCAACGAGGTTATAGCACGCGTATA,3.57
4,TCTCGGAGGACACGAAGGTCACAGCTTTCCAGAG,4.05
5,GCGACTGGGGCATCAGCAGGTTTCCATAACTTAA,-0.402
6,CAAACTAGATCAAGAGGTCAAAGTCCGCTTCCCG,4.68
7,TAGCATAGGTCATTCAGGGGCCAGTATAGAAAGC,4.18
8,CCGACTGGGGCAAATGTTACCATACTCAGTACGA,-0.22
9,AGTAGCAGGCCAAGTTTGGGTCACTCAAACAAAG,0.609
10,GCTATCAGTTGAAAGGGCAACCGAATGATTCTCG,0.34
11,CGTCCAAGGTTAGAGAGGTCAGTGAATGCCGAGT,5.7
12,TCTTGTAAATCAACAGGAGGTTAAGAAAGATCGA,1.16
13,AGAACGAGGGCAATGAGTTGTTAGCACGGGTGGC,4.09
14,TGTCAAAGTTCAAAGGTAAGGTAAGTATCCACAC,4.95
15,TACACAGGGTCAAAGGCCAGAGTACGAATGTCGA,4.89
16,AGAACGAGGGCACGCTGGGTTGATAGCAGAGTAG,2.53
17,CCTCGGTGGACAGAAGGTCAGAGCTGTCCGCTTT,0.609
18,TCTCGGAGGACACGAAAGGCCAGAGCTCGACATC,-0.308
19,AGATTGAGGTTATACGTAGATCAGGGAAGAAAGT,1.23
20,GCGACTGGGGCATCAGCAGGTTACCAGAACTTAA,-0.205
